Measurements: ChEMBL document CHEMBL4513146, “CO-ADD screening of Karazin Kharkiv National University (Ukraine) compounds”
Results with a measured potency or affinity are listed apart.

Columns and labels:
Klebsiella pneumoniae = conditions: Concentration 32 ug.mL-1;; ASSAY_TEST Inhibition of Bacterial Growth; detection method Absorption (OD600); MEDIA CAMHB; plate type 384well; NBS; CORNING #3640; time 18 hr
Candida albicans = conditions: Concentration 32 ug.mL-1; ASSAY_TEST Inhibition of Fungal Growth; detection method Absorption (OD530)
Cryptococcus neoformans = conditions: Concentration 32 ug.mL-1; ASSAY_TEST Inhibition of Fungal Growth; detection method Resazurin; Absorption (OD600-OD570); plate type 384well; NBS; CORNING #3640

## O=c1c2nnc(SCc3cccc(F)c3)n2ccn1-c1ccc(Br)cc1
Klebsiella pneumoniae
  Inhibition: 8.43%
Candida albicans
  Inhibition: 4.16%
Cryptococcus neoformans
  Inhibition: -10.68%

## O=C(CSc1nc2ccccc2n2c(-c3ccccc3)nnc12)Nc1ccc(Br)cc1
Klebsiella pneumoniae
  Inhibition: 12.64%
Candida albicans
  Inhibition: 10.16%
Cryptococcus neoformans
  Inhibition: -26.76%

## CCc1ccc(NC(=O)Cn2nc3c(Sc4ccccc4)nccn3c2=O)cc1
Klebsiella pneumoniae
  Inhibition: 6.05%
Candida albicans
  Inhibition: 4.46%
Cryptococcus neoformans
  Inhibition: -8.51%

## CCc1ccccc1NC(=O)Cn1nc2n(C)c(=O)c3c(c(-c4ccccc4)cn3C)n2c1=O
Klebsiella pneumoniae
  Inhibition: 1.01%
Candida albicans
  Inhibition: 6.61%
Cryptococcus neoformans
  Inhibition: -4.79%

## O=S(=O)(c1ccc2nncn2c1)N(Cc1ccc(Cl)cc1)c1ccc2c(c1)OCO2
Klebsiella pneumoniae
  Inhibition: 8.29%
Candida albicans
  Inhibition: 2.29%
Cryptococcus neoformans
  Inhibition: -11.3%

## COc1ccc(N(Cc2cccc(C)c2)S(=O)(=O)c2ccc3nnc(C)n3c2)cc1
Klebsiella pneumoniae
  Inhibition: 7.11%
Candida albicans
  Inhibition: 0.04%
Cryptococcus neoformans
  Inhibition: -1.35%

## CCc1nnc2ccc(S(=O)(=O)N(Cc3ccc(F)cc3)c3ccccc3)cn12
Klebsiella pneumoniae
  Inhibition: -0.12%
Candida albicans
  Inhibition: -0.14%
Cryptococcus neoformans
  Inhibition: -7.1%

## COc1ccc(-c2cc3c4nnc(SCC(=O)Nc5cc(F)ccc5C)n4ccn3n2)cc1
Klebsiella pneumoniae
  Inhibition: -19.37%
Candida albicans
  Inhibition: 1.81%
Cryptococcus neoformans
  Inhibition: -16.34%

## CCC(Sc1nnc2c(=O)n(-c3cccc(OC)c3)ccn12)C(=O)Nc1cc(C)ccc1C (stereo not given)
Klebsiella pneumoniae
  Inhibition: 11.08%
Candida albicans
  Inhibition: 1.67%
Cryptococcus neoformans
  Inhibition: -10.57%

## CC(C)c1ccc(NC(=O)Cn2nc3c(SCc4ccccc4)nccn3c2=O)cc1
Klebsiella pneumoniae
  Inhibition: 2.82%
Candida albicans
  Inhibition: 10.67%
Cryptococcus neoformans
  Inhibition: -15.97%
